Data reported in PubChem BioAssay AID493208 (National Center for Advancing Translational Sciences (NCATS), 2011).
Hit rate of the full screen: of about 44,000 compounds, about 340 (0.77%) were called active. Inconclusive results (about 5%) are left out. The call rests on the fitted dose curve; in most records, active means well fitted inhibition curve with a large enough effect; inconclusive means small, poorly fitted or top-dose-only effect; inactive means flat fitted curve, though single readings scatter. The full list was thinned out, with actives kept by preference.

Assay: Acumen qHTS Assay for Inhibitors of the mTORC1 Signaling Pathway in MEF (Tsc2-/-, p53-/-) Cells: Sytravon; further: nearly all actives have a fitted effect of over 50% in size
Details: phospho-rpS6 immunofluorescence/PI, 24 h; series mostly up to 38.3 µM; activity change, negative = inhibition: at the top concentration
Excerpt: NIH Molecular Libraries Probe Production Centers Network [MLPCN] NIH Chemical Genomics Center [NCGC] MLPCN Grant: NS059428-01 Assay Submitter (PI): Blenis, John; Hoffman, Greg; Harvard University NCGC Assay Overview: The mammalian target of rapamycin (mTOR) is an intracellular serine/threonine kinase Aberrant regulation of mTOR signaling plays a causative role in a number of human diseases, including cancer, benign tumors such as lymphangioleiomyomatosis (LAM) and Tuberous Sclerosis Complex (TSC), and metabolic diseases such as diabetes and obesity. This project aims to identify inhibitors of ribosomal protein S6 (rpS6) phosphorylation. The phosphorylation of rpS6 is a key event downstream of mTOR activation. The assay uses a phospho-specific antibody of phospho-rpS6 to detect inhibitors of mTOR activation. Mutations in the Tsc1 and Tsc2 genes are the underlying genetic lesions responsible for TSC, causing constitutive activation of the mTORC1 pathway and leading to profound effects on cell metabolism. Aberrant metabolism in cancer has recently received significant attention as a target to develop therapeutic agents in the treatment of cancer.1 As Tsc2-/- cells have lost the ability to respond to energy and growth factor deprivation, these cells are unable to properly down regulate cellular biosynthetic processes in response to metabolic stress, and are thus extremely sensitive to glucose deprivation-induced death.2 A central goal of this project is to explore the unique cell survival and metabolic properties of cells with Tsc1 or Tsc2 by screening for compounds that selectively target the Tsc2-/- MEFs by screening both Tsc2-/- and WT MEF cell lines. We hope to better understand these aspects of TSC physiology in order to exploit them for therapeutic benefit.
NCGC Acumen Assay Protocol Summary: For quantitative high throughput analysis of mTORC1 signaling, we developed a cell-based assay for immuno-fluorescence based detection of rpS6 phosphorylation on the Acumen Explorer that will be used a platform for the primary small molecule screen. Mouse embryonic fibroblasts (MEFs) are cultured in 1536-well plates using DMEM + 10% FBS. Twenty-four hrs after plating, test compounds (solubilized in DMSO) are delivered and incubated with the cells for 24 hrs at 37 degree Celsius. Following the incubation, media with compound is aspirated and the cells are fixed in 4% paraformaldehyde (PFA) containing PBS + 0.2% TX-100. Next, PFA is aspirated, cells are washed two times with PBS plus 0.2% TX-100 and the cells are blocked for 1 hr at room temperature (blocking buffer: LiCOR Blocking Buffer plus 0.2% TX-100). […] Cells are washed two times with PBS plus 0.2% TX-100, and stained with 10 uM propidium iodide (PI) for 20-25 minutes for cell number measurement (1:500 dilution of Hoescht staining is also added for IN Cell imaging). The plates are scanned on the Acumen Explorer laser scanning instrument (TTP Labtech) using the 488nm laser for simultaneous excitation of the Alexa-488 and PI. […] The normalized phospho-S6 staining is calculated as the ratio of the integrated Alexa 488 intensity divided by the integrated PI intensity for the single concentration rapamycin control (7.5 nM) and DMSO columns. […] Inhibition of the pathway is defined based on the normalized phospho-S6 intensity in rapamycin treated cells. Active cells are defined as those with a normalized phospho-S6 staining above this threshold, and each treatment is reported as the % positive cells in the well, where thresholds are defined by selecting wells with the highest and lowest signal and differentiating between the % non-active and % active populations. In addition to the pathway specific phospho-S6 endpoint, the number of PI stained cells from the Acumen is recorded as a measure of cell viability. The primary screen was performed with a MEF cell line in a defined genetic background, Tsc2-/-, p53-/- cell line stably transfected with an empty vector control (Tsc2-/- MEF).
Potency means the concentration at half of the fitted maximal effect.

SMILES	activity change, negative = inhibition	Potency
Cc1cc(NC(=O)c2cccc(Cl)c2)ccc1-c1cc2ccccc2oc1=O	1.45% (inactive)	–
Cn1c(=O)oc2cc(S(=O)(=O)CCC(=O)NCCc3ccc(Cl)cc3)ccc21	-10.6% (inactive)	–
Cc1cccc(C)c1Nc1c(-c2ccccc2O)nc2ncccn12	-14% (inactive)	–
Cc1cccc(N2CCN(C(=O)c3ccc4c(c3)CCN4S(=O)(=O)c3ccccc3)CC2)c1C	-12.5% (inactive)	–
COc1ccc(N2C(=O)CSC23C(=O)N(Cc2cccc(F)c2)c2ccccc23)cc1Cl (stereo not drawn)	-3.26% (inactive)	–
CN1CCN(C2(CNC(=O)COc3ccc(C(C)(C)C)cc3)CCCCC2)CC1	–	8.26 µM (active)
COc1ccc(C)cc1NC(=O)COCc1cc(-c2cccs2)on1	7.46% (inactive)	–
Cc1ccc(-c2nnc(Nc3cccc(Br)c3)c3ccccc23)cc1S(=O)(=O)NCC1CCCO1 (stereo not drawn)	-0.426% (inactive)	–
COc1cc(NC(=O)c2noc3c2CSc2ccccc2-3)cc(OC)c1OC	0.0529% (inactive)	–
COc1cc(Nc2nc(-c3ccc(OC)c(OC)c3)nc3ccccc23)cc(OC)c1	–	16.5 µM (active)
CCOC(=O)C1CCN(C(=O)CSc2c3c(nc4ccc(Cl)cc24)CCCC3)CC1	–	18.5 µM (active)
CCOc1ccccc1N(CC)C(=O)c1cc2ccc3cccnc3c2[nH]1	-0.703% (inactive)	–
Cc1ccc(CNC(=O)CSc2c3c(nc4cc(Cl)ccc24)CCCC3)cc1	-6.2% (inactive)	–
CCOC(=O)c1c(C)[nH]c(CCC(=O)NCCCN2CCN(c3cc(C)ccc3C)CC2)c1C	–	13.1 µM (active)
Cn1nnnc1SCCCNCc1ccc(Cl)cc1	-9.59% (inactive)	–
COc1ccc(-c2nc3nc(C)cc(C)n3c2Nc2c(C)cccc2C)cc1	-9.06% (inactive)	–
CCOc1cc(C2C(C(=O)Nc3ccc(OC)cc3)=C(C)Nc3nc(SC)nn32)ccc1O (stereo not drawn)	1.6% (inactive)	–
CCOc1ccccc1C(=O)NCC(c1ccc(N(C)C)cc1)N1CCCC1 (stereo not drawn)	0% (inactive)	–
CCc1ccc(C(=O)CC2(O)C(=O)N(CCc3ccccc3)c3ccc(Br)cc32)cc1 (stereo not drawn)	-7.15% (inactive)	–
O=C1CN(C(=O)Nc2ccccc2C(F)(F)F)C(c2ccccc2)c2c(sc3c2CCCC3)N1 (stereo not drawn)	4.23% (inactive)	–
CCOc1ccc(NC(=O)CN(Cc2ccccc2)S(=O)(=O)c2ccc(Cl)cc2)cc1	3.52% (inactive)	–
CCOc1ccc(-n2c(C)nc3c(cnn3-c3ccc(C)cc3)c2=O)cc1	0.221% (inactive)	–
Cc1ccc(S(=O)(=O)c2nnn3c2nc(N2CCN(c4ccccc4F)CC2)c2cc(Cl)ccc23)cc1C	-0.0789% (inactive)	–
COc1ccc(-c2noc(CSc3nc4ccc(C)cc4[nH]3)n2)cc1	2.06% (inactive)	–

SMILES	activity change, negative = inhibition	Potency
CSc1oc(-c2cccs2)nc1S(=O)(=O)c1ccc(Br)cc1	2.88% (inactive)	–
CCCCOC(=O)CSc1ncnc2sc3c(c12)CCC(C)C3 (stereo not drawn)	-0.119% (inactive)	–
COc1ccccc1NC(=O)CSC1=Nc2ccccc2C2=NC(CC(=O)NCc3cccs3)C(=O)N12 (stereo not drawn)	-4.43% (inactive)	–
Cc1ccc(C(=O)CC2(O)C(=O)N(CCc3ccccc3)c3ccc(Br)cc32)cc1 (stereo not drawn)	-4.49% (inactive)	–
CCCCN(CC)CCCNC(=O)Cn1ncc2c([nH]c3ccc(C)cc32)c1=O	7% (inactive)	–
CCOc1cccc(CC(=O)N2CCc3c([nH]c4ccccc34)C2c2ccc(OC)cc2)c1OCC (stereo not drawn)	9.34% (inactive)	–
CC(C)CCN(C(=O)Nc1ccc(Cl)c(Cl)c1)C(C)c1cccs1 (stereo not drawn)	0% (inactive)	–
COc1ccc(CNc2nc(-c3ccc(Cl)cc3)nn2C(=O)c2ccccc2)cc1	-3.64% (inactive)	–
CCOC(=O)c1nc(Nc2ccc(C(=O)OC)cc2)c2ccccc2n1	-14.8% (inactive)	–
CCc1ccc(CNCc2c(C(=O)O)n(Cc3ccc(F)cc3Cl)c3cc(OC)ccc23)cc1	1.29% (inactive)	–
CC1=C(c2ccc(C)cc2)S(=O)(=O)NC1=NCCCN1CCN(c2cc(C)ccc2C)CC1	-9.39% (inactive)	–
Cc1nn2c(=O)cc(COC(=O)c3cccc(NC(=O)COc4ccccc4Cl)c3)nc2s1	0% (inactive)	–
COc1ccccc1NC(=O)C(=O)c1cc(C)n(-c2ccccc2F)c1C	-8.68% (inactive)	–
Cc1ccc(S(=O)(=O)c2nc(-c3ccco3)oc2SCC(=O)Nc2ccc(F)cc2)cc1	-0.694% (inactive)	–
COc1cc(C(=O)Nc2ccc(OCc3cc(=O)n4cc(C)sc4n3)cc2)cc(OC)c1OC	-6.16% (inactive)	–
CCc1cccc(NC(=O)c2cnc(N3CCOCC3)c3ccccc23)c1	-16.5% (inactive)	–
COc1ccc(C(F)(F)F)cc1NC(=O)c1sc2nc(-c3cccs3)ccc2c1N	–	18.5 µM (active)
Cc1ccc(NC(=O)c2nc(S(=O)(=O)Cc3cccc(C)c3)ncc2Cl)cc1	–	5.85 µM (active)
O=C(/C=C/c1cn(CC(O)CN2CCc3ccccc32)c2ccccc12)c1ccc(Br)cc1 (stereo not drawn)	-17.5% (inactive)	–
Cc1ccc(Nc2nnc(-c3ccc(C)c(S(=O)(=O)N4CCCCC4)c3)c3ccccc23)cc1	-1.69% (inactive)	–
CCOc1ccccc1NC(=O)C1=C(C)Nc2ncnn2C1c1ccc(NC(C)=O)cc1 (stereo not drawn)	-2.65% (inactive)	–
CCc1ccc(CNC(=O)c2cc3c(=O)n(CC)c4ccccc4c3s2)cc1	-7.38% (inactive)	–
N#C/C(=C\c1ccccc1F)c1nc2ccccc2c(=O)[nH]1	7.42% (inactive)	–
CC1CCCCN1CCCNC(=O)Cn1ncc2c([nH]c3ccccc32)c1=O (stereo not drawn)	-1.23% (inactive)	–
